Source: the supplement of paper PMC6555819

Key:
Experiment in all cases: PBM binding z-score (relative to random genomic background probes); higher = stronger binding; sequences stand for … in GC…GCGATTGACAGCGTAGAATGAAGG
[1] = system: PPARg:RXRa DBDmut IVT, anti-RXR (DBD mutation: RXRa K156A/R161A, NR concentration 270 nM, RXRa partner concentration 90 nM)
Procedure, shortened: (§1)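 Binding z-scores were set against random background probes. The data came from custom Agilent 4×180K protein-binding microarrays carrying double-stranded probes with 34-nt variable regions, incubated 1 h with ligand-free nuclear receptor dimers. Partner-specific antibodies detected binding, and scanned fluorescence was regression-normalized.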

[2] = system: PPARg:RXRa IVT, anti-PPARg (NR concentration 270 nM, RXRa partner concentration 90 nM)
Procedure, shortened: as §1

[3] = system: PPARg DBDmut:RXRa IVT, anti-PPARg (DBD mutation: PPARg1 K132A/R137A, NR concentration 270 nM, RXRa partner concentration 90 nM)
Procedure, shortened: as §1

[4] = system: PPARg DBDmut IVT, anti-PPARg (DBD mutation: PPARg1 K132A/R137A, NR concentration 270 nM)
Procedure, shortened: as §1

[5] = system: PPARg homodimer (NR concentration 180 nM)
Procedure, shortened: as §1

[6] = system: PXR:RXRa (NR concentration 270 nM, RXRa partner concentration 90 nM)
Procedure, shortened: as §1

[7] = system: PXR homodimer (NR concentration 270 nM)
Procedure, shortened: as §1

[8] = system: RARa:RXR (NR concentration 270 nM, RXRa partner concentration 90 nM)
Procedure, shortened: as §1

[9] = system: RARa homodimer (NR concentration 270 nM)
Procedure, shortened: as §1

[10] = system: RARb:RXRa (NR concentration 270 nM, RXRa partner concentration 90 nM)
Procedure, shortened: as §1

[11] = system: RARb homodimer (NR concentration 270 nM)
Procedure, shortened: as §1

[12] = system: RARg:RXRa (NR concentration 270 nM, RXRa partner concentration 90 nM)
Procedure, shortened: as §1

[13] = system: RARg homodimer (NR concentration 270 nM)
Procedure, shortened: as §1

[14] = system: RXRa DBDmut IVT, anti-RXR (DBD mutation: RXRa K156A/R161A, NR concentration 90 nM)
Procedure, shortened: as §1

[15] = system: RXRa homodimer (NR concentration 180 nM)
Procedure, shortened: as §1

[16] = system: THRa:RXRa (NR concentration 90 nM, RXRa partner concentration 90 nM)
Procedure, shortened: as §1

[17] = system: THRa homodimer (NR concentration 90 nM)
Procedure, shortened: as §1

[18] = system: VDR homodimer (NR concentration 270 nM)
Procedure, shortened: as §1

| Sequence | PBM binding z-score [1] | PBM binding z-score [2] | PBM binding z-score [3] | PBM binding z-score [4] | PBM binding z-score [5] | PBM binding z-score [6] | PBM binding z-score [7] | PBM binding z-score [8] | PBM binding z-score [9] | PBM binding z-score [10] | PBM binding z-score [11] | PBM binding z-score [12] | PBM binding z-score [13] | PBM binding z-score [14] | PBM binding z-score [15] | PBM binding z-score [16] | PBM binding z-score [17] | PBM binding z-score [18] |
| --- | --- | --- | --- | --- | --- | --- | --- | --- | --- | --- | --- | --- | --- | --- | --- | --- | --- | --- |
| ATCTCTAGGTAACCAAGTTCAGTGTATGCCGAAC | 3.75 | 3.04 | 0.877 | 1.39 | 0.882 | 1.9 | 1.95 | 0.828 | 1.09 | 1.08 | 1.47 | 0.771 | 0.637 | 0.982 | 0.429 | 1.48 | 0.867 | 2.85 |
| TCGCGTAGGTTAGTCGGGGCATTCAGCCAACATA | 0.798 | 0.382 | -0.631 | -0.248 | -0.58 | 0.226 | -0.158 | 0.335 | -0.333 | 0.559 | 0.519 | 0.0765 | -0.112 | 0.21 | -0.0315 | 1.26 | -0.0265 | 0.208 |
| CGAACTAGATCAAGGACAGTGAATCTCCGCACGC | 1.97 | 0.649 | -0.11 | -0.153 | 0.0368 | -0.495 | -0.0304 | -0.24 | 0.262 | 0.0814 | 0.0367 | -0.32 | 0.287 | 0.258 | -0.168 | 1.22 | 1.24 | -0.103 |
| AGAATGAGGTTATTAAGATCGGGGAATTGCGGTC | 2.65 | 2.39 | 0.666 | -0.0579 | 0.639 | 1.23 | 0.366 | 1.26 | 0.527 | 1.37 | 0.767 | 0.927 | 0.627 | 2.18 | 1.38 | 2.2 | 0.74 | 1.27 |
| GCGACTGGGGCATCAGCAGGTTACCATCACTTAA | 4.02 | 3.08 | -0.268 | -0.441 | 0.406 | -0.239 | -0.641 | 0.272 | -0.548 | 0.891 | 0.92 | 0.879 | 0.45 | -0.0239 | 0.259 | 0.783 | 0.0403 | -0.183 |
| CAAACTAGGTCAAGAGGTCAAAGCCCGCTTCCCG | 8.12 | 8.64 | 4.39 | 2.45 | 7.29 | 6.42 | 1.66 | 7.68 | 2.35 | 5.54 | 5.64 | 8.19 | 7.34 | 2.92 | 7.83 | 4.46 | 2.47 | 3.87 |
| TATACAGGGACAAAGGCCAGAGTACGAATGTCGA | -0.141 | 1.3 | 0.681 | 0.636 | 0.776 | 0.0293 | 0.479 | 0.273 | 0.492 | 1.54 | 1.4 | 1.29 | 1.58 | -0.217 | 0.385 | 0.949 | -0.0231 | 0.738 |
| GGAACGAGGGCATGCGAGTTGATAGCATGGCGAT | 2.78 | 1.98 | -0.352 | -0.663 | -0.621 | 3.59 | 0.407 | 0.73 | -0.824 | 1.91 | 0.608 | 1.21 | 1.6 | 2.03 | 0.847 | 2.7 | -0.777 | 1.97 |
| CGACCTAGGTCAGAACAGGACAGTGAAGGATGAT | 2.58 | 2.09 | -0.486 | -0.795 | 1.04 | 1.42 | -0.195 | 0.948 | 0.342 | 3.33 | 2.62 | 3.3 | 4.04 | 0.773 | 2.21 | 3.83 | 0.505 | 0.303 |
| CCTACTGGGCCATTCAGAGGTCCTTGATCATATG | 4.1 | 3.15 | -0.401 | 0.127 | -0.0171 | -0.621 | -0.408 | -0.409 | -0.479 | 0.0641 | 0.208 | -0.0281 | -0.184 | -0.26 | -0.29 | -0.305 | -0.128 | -0.336 |
| CCTTACGGGTCAAGGTTATAACACGGGTGGTACG | 2.12 | 3.6 | 0.305 | -0.192 | 2.04 | 3.52 | 0.548 | 4.5 | 0.85 | 4.24 | 3.35 | 5.02 | 4.89 | 1.1 | 5.42 | 3.06 | 0.539 | 1.41 |
| TCATATAGTTAAACAGGTGAAAGTCCGTAAGTTA | 2.65 | 1.54 | 1.36 | 1.6 | 1.34 | 0.848 | 0.543 | 1.2 | 1.91 | 0.698 | 0.84 | 0.464 | 0.347 | 1.57 | 1.04 | 0.679 | 0.485 | 0.667 |
| CAACCAAGGTGAACAAGGTCGTTGATTACTATTC | 2.56 | 3.05 | 0.422 | 0.588 | 0.973 | 2.8 | 1.68 | 2.42 | 0.281 | 2.29 | 2.25 | 1.9 | 1.64 | 1.49 | 2.07 | 3.44 | 2.06 | 2.59 |
| TCATATAGGTAAAGATGAAAGTCGAACGATATGA | 3.2 | 1.97 | 1.28 | 0.63 | -1.18 | -0.0573 | -0.0684 | 0.268 | 0.0923 | 0.318 | -0.846 | 0.547 | 0.586 | 0.337 | 0.56 | -0.225 | -1.11 | -0.391 |
| ATCTCTAGGTAACAGTTCAGTGAATCCCGAGGAT | 3.65 | 3.42 | 1.56 | 1 | 0.452 | 0.487 | 0.757 | 0.576 | 0.915 | 1.01 | 0.815 | 0.757 | 0.845 | 0.0711 | 0.513 | 0.831 | 0.517 | 0.915 |
